# Reference: PubChem BioAssay
# Inconclusive results are not listed. The source made the active and inactive calls.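 The calls were made as follows, unless noted: active = binding below the plate cutoff, the plate median minus 3 SD, with a reading above zero; inconclusive = below the plate cutoff but reading exactly zero; inactive = the rest.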
# Legend:
# [1] = rapamycin-like changes in RPL19A-GFP expression – cell-based, S. cerevisiae, multiplex flow cytometry, primary screen (AID 1862; in the data active = percent of DMSO control GFP below about 86%;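 also: lower values mimic rapamycin by blocking the RPL19A rise seen in DMSO cells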); settings: S. cerevisiae RPL19A-GFP strain, flow cytometry fluorescence, 3 h; at 10 µM; stronger effect = lower value
# [2] = TOR pathway GLN3 branch reporter MEP2-GFP changes – S. cerevisiae, multiplex flow cytometry, primary screen (AID 1867;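 active = GFP response, as percent of the DMSO control, above the screen-wide mean plus 3 SD, about 139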;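 also: median GFP channel fluorescence of barcode-gated MEP2-GFP cells measured by flow cytometry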); settings: S. cerevisiae MEP2-GFP strain, 3 h, at 10 µM, stronger effect = higher value, 100% means same as DMSO wells
# [3] = TOR pathway RTG branch CIT2 reporter changes – S. cerevisiae, GFP fusion, multiplex flow cytometry, primary screen (AID 1870;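 active = percent response above a set limit, the screen-wide mean plus 3 SD, cut at about 130% in these data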;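 also: barcoded CIT2-GFP strain pooled with four other GFP strains with rapamycin as positive control; median GFP fluorescence per well over plate mean of DMSO wells so 100% = DMSO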); settings: S. cerevisiae CIT2-GFP expression, 3 h, at 10 µM, stronger effect = higher value
# [4] = TOR pathway LAP4-GFP level changes – S. cerevisiae, multiplex flow cytometry, primary screen (AID 1873;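 active = GFP signal, as percent of the solvent control, above the screen mean plus 3 SD, about 149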); settings: S. cerevisiae LAP4-GFP expression, 3 h, at 10 µM, stronger effect = higher value
# [5] = yeast AGP1-GFP level changes, GLN3 branch – cell-based, multiplex flow cytometry, S. cerevisiae, primary screen (AID 1887;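 active = GFP signal above the screen-wide mean plus 3 SD, that is over about 124.5% of the solvent control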;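 also: AGP1-GFP fusion strain of S. cerevisiae within a five-strain barcoded multiplex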); settings: 3 h, at 10 µM, stronger effect = higher value
# [6] = reduced mouse 2C T cell binding to pMHC/ICAM-1 vesicles – MLPCN validation set, flow cytometry, LFA-1/ICAM-1 modulator project, pilot screen (AID 2523;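 active = response below a set limit, under 55% cells CD8-positive and vesicle-bound, and CD8 cells' 90th-percentile brightness under 279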;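 as to vesicle binding response: mean PE anti-B7-1 fluorescence of CD8+ cells relative to row control; 100% = QL9-loaded vesicles with DMSO vehicle in the same plate row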); settings: 2C mouse CD8+ T cells, at 7 µM, stronger effect = lower value; double positive events: measured here: CD8+/vesicle+ event percentage
# [7] = target: Integrin beta-1 (Homo sapiens) + Integrin alpha-4 (Homo sapiens) (UniProt P13612+P05556); assay: alpha4beta1 integrin LIBS antibody binding reduction – U937 cells, HUTS-21 mAb, flow cytometry, validation set, VLA-4 allosteric modulator project, pilot screen (AID 2674;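 active = inhibition above 50%, about 3 SD of the validation set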;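 also: antibody binding induced by the VLA-4 ligand LDV present at three times its Kd; 0% = LDV ligand with antibody and no compound and 100% = antibody without LDV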); settings: HUTS-21 LIBS mAb binding, at 6.7 µM, stronger effect = higher value, binding induced by LDV ligand
# Chain of Integrin beta-1 (Homo sapiens) + Integrin alpha-4 (Homo sapiens) (P05556 whole entry, looked up): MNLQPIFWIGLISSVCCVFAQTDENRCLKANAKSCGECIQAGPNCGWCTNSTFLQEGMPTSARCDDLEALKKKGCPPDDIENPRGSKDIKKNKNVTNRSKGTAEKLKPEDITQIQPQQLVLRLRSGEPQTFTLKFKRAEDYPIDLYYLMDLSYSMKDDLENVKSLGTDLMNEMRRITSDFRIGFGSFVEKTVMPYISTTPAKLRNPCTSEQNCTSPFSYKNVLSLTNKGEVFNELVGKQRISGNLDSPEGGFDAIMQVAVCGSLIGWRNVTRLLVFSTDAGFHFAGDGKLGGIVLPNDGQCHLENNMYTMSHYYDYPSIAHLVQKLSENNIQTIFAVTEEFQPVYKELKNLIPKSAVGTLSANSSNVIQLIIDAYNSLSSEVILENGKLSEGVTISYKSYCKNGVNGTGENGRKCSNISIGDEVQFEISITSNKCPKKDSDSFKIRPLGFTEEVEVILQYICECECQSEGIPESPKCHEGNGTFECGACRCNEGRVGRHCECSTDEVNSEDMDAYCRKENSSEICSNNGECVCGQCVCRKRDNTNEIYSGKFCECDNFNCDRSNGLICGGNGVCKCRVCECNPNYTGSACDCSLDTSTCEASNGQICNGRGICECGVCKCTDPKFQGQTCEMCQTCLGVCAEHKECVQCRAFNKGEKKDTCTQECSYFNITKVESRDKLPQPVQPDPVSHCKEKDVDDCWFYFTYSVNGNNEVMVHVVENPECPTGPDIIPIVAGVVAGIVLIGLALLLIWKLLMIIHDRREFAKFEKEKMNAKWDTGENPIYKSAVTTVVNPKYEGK
# Chain of Integrin beta-1 (Homo sapiens) + Integrin alpha-4 (Homo sapiens) (P13612 whole entry, looked up): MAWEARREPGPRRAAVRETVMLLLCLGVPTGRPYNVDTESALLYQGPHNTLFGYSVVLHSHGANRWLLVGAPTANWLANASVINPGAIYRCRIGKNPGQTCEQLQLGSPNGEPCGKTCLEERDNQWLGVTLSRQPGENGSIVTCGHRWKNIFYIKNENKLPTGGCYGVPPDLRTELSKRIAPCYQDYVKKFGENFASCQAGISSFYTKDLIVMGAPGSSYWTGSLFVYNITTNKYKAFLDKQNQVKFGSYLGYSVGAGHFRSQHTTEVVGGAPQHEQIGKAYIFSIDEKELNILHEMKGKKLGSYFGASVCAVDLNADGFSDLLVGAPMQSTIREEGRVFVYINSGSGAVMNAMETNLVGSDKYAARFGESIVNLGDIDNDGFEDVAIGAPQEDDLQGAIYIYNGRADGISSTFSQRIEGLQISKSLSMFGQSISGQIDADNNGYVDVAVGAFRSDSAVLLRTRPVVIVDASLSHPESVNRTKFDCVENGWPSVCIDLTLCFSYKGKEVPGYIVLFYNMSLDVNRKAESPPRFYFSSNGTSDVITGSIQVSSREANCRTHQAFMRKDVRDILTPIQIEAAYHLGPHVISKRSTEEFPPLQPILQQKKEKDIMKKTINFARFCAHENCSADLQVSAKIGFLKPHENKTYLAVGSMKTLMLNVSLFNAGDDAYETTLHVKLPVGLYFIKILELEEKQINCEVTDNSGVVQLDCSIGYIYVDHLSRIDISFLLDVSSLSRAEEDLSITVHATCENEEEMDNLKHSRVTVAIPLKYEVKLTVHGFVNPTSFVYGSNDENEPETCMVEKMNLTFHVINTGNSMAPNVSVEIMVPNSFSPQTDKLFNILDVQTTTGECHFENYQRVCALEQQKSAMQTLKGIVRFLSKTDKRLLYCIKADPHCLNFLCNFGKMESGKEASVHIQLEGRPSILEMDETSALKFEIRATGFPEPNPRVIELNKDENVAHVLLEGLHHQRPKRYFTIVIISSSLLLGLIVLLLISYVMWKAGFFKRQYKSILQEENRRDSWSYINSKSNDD
# [8] = calorie-restriction mimetic ROS inhibitors, yeast – validation compound set, pilot screen (AID 2706;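 active = superoxide response below 65% of plate, a cut near 3 SD across the whole screen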;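 also: yeast exposed to compound for one week at 30 degrees C before staining; 100% = mean of all compound wells on the same plate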); settings: S. cerevisiae aging, superoxide DHE fluorescence; at 10 µM; stronger effect = lower value
# [9] = target: Beta-adrenergic receptor kinase 1 (Homo sapiens) (UniProt P25098); assay: GRK2 binders displacing RNA aptamer, biochemical, validation, human GRK2, bead flow cytometry (AID 488806;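 active = aptamer binding inhibition above 30%, about 3 SD of noise from non-fluorescent compounds; inactive = inhibition at or below 30%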); settings: bead-bound GRK2, FAM-aptamer displacement, at 10 µM, stronger effect = higher value
# Chain of Beta-adrenergic receptor kinase 1 (Homo sapiens) (P25098 whole entry, looked up): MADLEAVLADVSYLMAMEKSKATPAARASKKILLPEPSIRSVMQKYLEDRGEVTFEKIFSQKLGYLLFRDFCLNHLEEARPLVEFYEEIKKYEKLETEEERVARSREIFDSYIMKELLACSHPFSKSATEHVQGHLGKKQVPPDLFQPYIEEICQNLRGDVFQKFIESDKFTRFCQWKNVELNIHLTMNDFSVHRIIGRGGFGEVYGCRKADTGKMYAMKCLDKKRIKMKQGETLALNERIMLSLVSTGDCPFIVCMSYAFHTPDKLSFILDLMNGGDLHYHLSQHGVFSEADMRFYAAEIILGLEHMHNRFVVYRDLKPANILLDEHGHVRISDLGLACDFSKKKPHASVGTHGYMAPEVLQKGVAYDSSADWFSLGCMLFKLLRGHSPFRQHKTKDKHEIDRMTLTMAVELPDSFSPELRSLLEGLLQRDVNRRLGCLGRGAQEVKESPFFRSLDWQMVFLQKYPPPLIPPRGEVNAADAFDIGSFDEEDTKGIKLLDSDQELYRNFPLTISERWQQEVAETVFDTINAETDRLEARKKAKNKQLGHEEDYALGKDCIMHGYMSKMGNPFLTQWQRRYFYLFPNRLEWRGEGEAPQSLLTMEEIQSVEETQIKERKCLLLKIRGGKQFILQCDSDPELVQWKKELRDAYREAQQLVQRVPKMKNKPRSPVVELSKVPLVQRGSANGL
# [10] = target: Beta-2 adrenergic receptor (Homo sapiens) (UniProt P07550); assay: agonist-induced loss of surface beta2AR – cell-based, FAP fluorogen, flow cytometry, validation set, pilot screen (AID 504459;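 active = percent response above 42, roughly 3 SD of non-fluorescent test compounds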;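 also: agonist-driven loss of surface beta2AR via internalization measured by FAP dye flow cytometry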); settings: Am2.2-beta2AR cells, at 10 µM, stronger effect = higher value
# Chain of Beta-2 adrenergic receptor (Homo sapiens) (P07550 whole entry, looked up): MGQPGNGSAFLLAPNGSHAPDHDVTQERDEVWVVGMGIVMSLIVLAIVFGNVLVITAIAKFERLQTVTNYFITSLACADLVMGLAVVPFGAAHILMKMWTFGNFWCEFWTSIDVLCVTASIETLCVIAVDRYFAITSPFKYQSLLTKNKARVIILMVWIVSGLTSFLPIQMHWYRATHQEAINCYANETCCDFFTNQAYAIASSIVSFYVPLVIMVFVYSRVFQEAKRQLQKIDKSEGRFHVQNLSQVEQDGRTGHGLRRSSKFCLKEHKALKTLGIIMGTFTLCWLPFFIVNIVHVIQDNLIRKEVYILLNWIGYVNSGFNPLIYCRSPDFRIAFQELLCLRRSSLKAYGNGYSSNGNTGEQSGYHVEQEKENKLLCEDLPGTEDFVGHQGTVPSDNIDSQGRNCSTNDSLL
# [11] = target: AP-2 complex subunit beta (Homo sapiens) (UniProt P63010); assay: beta-arrestin/AP2 interaction blockers – biochemical, validation set, GST-AP2 beads, flow cytometry, pilot screen (AID 504541;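 active = inhibition above 54%, about 3 SD of non-fluorescent compounds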;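 also: AP2 carries R879A mutation and is captured from E. coli lysate; bead-bound FITC arrestin peptide fluorescence measuring arrestin peptide binding to AP2; 0% = DMSO wells and 100% = excess unlabeled arrestin peptide control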); settings: FITC arrestin peptide, at 10 µM, stronger effect = higher value, AP2 beta2 appendage fragment, R879A mutant
# Chain of AP-2 complex subunit beta (Homo sapiens) (P63010 whole entry, looked up, the tested form may be a part, one chain of several): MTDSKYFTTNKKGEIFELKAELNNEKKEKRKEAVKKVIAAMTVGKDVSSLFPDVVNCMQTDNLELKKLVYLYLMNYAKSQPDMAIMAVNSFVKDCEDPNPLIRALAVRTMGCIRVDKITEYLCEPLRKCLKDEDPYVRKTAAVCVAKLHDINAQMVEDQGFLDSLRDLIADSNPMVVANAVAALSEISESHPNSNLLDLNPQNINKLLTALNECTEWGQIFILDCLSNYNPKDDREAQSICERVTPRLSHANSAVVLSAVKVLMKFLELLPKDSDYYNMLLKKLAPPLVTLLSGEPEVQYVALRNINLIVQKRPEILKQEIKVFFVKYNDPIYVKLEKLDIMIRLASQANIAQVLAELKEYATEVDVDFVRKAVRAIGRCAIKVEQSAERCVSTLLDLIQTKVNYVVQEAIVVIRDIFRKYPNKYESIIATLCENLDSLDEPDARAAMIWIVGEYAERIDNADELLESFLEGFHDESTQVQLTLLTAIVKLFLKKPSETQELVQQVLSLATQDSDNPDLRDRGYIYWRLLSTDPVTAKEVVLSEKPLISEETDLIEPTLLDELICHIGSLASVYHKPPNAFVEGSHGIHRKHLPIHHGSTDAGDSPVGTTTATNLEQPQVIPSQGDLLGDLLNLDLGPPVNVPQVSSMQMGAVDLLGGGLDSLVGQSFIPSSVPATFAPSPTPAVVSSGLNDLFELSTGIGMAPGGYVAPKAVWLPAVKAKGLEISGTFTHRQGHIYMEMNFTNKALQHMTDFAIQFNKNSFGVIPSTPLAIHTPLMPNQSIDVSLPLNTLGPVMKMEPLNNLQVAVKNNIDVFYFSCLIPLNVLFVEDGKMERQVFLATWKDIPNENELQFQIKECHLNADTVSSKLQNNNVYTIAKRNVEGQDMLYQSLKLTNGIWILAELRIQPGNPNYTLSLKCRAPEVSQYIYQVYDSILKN
# [12] = cytosolic pH regulators acting via V-ATPase – S. cerevisiae, pHLuorin, HTS validation (AID 504600; in the data active = response above about 15%;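 also: plate controls were DMSO for no effect and reference compound for full effect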); settings: V-ATPase proton transport, at 10 µM, stronger effect = higher value
# [13] = test system: anti-desmoglein-3 scFv antibody binding to human DSG3; assay: blockers of pathogenic pemphigus antibody–desmoglein-3 binding – biochemical, validation compound set, bead-based, flow cytometry, pilot screen (AID 588368); settings: Protein G beads, DSG3-Fc, scFv-GFP binding, at 10 µM, stronger effect = lower value;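 also: signal is the median channel fluorescence of bead-bound GFP antibody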
# [14] = Nile Red efflux blockade in pump-expressing yeast – validation compound set, multiplex, phenotypic, pilot screen (AID 588506;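 active = efflux inhibition above 0.42, the validation set average plus 4 SD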;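 also: Nile Red retained in cells so higher fluorescence means more efflux inhibition; 0 = negative control wells and 1 = enniatin B 25 µM full block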); settings: S. cerevisiae pump-expressing triplex, Nile Red efflux flow cytometry; at 10 µM; stronger effect = higher value; the pumps come from Candida albicans
# [15] = target: ATP-binding cassette sub-family B member 6 (Homo sapiens) (UniProt Q9NP58); assay: blockers of ABCB6-driven porphyrin uptake – K562-ABCB6 cells, flow cytometry, validation set, pilot screen (AID 588550;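 active = inhibition above the screen-wide mean plus 3 SD, about 51%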;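 also: 0% = DMSO wells and 100% = benzethonium chloride 70 µM positive control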); settings: K562-ABCB6 porphyrin accumulation, 1 h, at 10 µM, stronger effect = higher value
# Chain of ATP-binding cassette sub-family B member 6 (Homo sapiens) (Q9NP58 whole entry, looked up): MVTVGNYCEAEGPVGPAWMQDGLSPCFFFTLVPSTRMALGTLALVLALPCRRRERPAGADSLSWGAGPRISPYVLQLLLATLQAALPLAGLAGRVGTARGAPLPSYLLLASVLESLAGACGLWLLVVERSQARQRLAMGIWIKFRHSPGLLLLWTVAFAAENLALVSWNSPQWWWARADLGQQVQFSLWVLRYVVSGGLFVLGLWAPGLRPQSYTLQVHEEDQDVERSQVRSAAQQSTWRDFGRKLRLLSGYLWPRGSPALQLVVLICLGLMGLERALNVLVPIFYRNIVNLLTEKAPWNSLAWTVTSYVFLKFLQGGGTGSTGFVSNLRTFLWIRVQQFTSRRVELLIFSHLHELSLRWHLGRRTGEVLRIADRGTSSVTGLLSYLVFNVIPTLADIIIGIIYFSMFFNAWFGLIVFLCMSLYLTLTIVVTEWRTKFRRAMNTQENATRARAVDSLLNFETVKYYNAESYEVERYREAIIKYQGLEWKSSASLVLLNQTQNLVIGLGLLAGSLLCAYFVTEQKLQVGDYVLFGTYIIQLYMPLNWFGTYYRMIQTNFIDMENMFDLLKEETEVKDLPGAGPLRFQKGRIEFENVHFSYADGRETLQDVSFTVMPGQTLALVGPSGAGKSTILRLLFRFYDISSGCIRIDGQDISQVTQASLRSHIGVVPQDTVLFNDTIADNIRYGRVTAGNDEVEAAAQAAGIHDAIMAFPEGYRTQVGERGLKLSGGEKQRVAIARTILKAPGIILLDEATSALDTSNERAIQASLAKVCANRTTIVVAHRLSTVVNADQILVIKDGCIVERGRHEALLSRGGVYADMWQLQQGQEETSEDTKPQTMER
# [16] = AML differentiation inducers, ER-HoxA9 marrow cells – cell-based, GFP/MAC1 double positive, flow cytometry, validation set, primary screen (AID 588685;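 active = differentiation response of at least 50%, scaled between solvent and reference control, from cells with both markers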;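 also: compound exposure lasts four days before antibody staining and flow analysis; 0% = DMSO wells and 100% = 5 µM fulvestrant positive control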); settings: stronger effect = higher value, normalized: vehicle 0, fulvestrant 100
SMILES,percent of DMSO control GFP [1],GFP response vs DMSO [2],percent response of DMSO control [3],GFP response vs DMSO [4],"GFP response, % of DMSO [5]",double positive events [6] [%],vesicle binding response [6],inhibition [7],superoxide response (% of plate) [8],aptamer binding inhibition [9],response [10],inhibition [11],response [12],binding (% of control) [13],efflux inhibition (fraction of control) [14],inhibition [15],differentiation response [16]
COCCCNc1nc2c([nH]1)c(=O)[nH]c(=O)n2C,104% (inactive),99.6% (inactive),105% (inactive),112% (inactive),114% (inactive),63.1,156% (inactive),9.95% (inactive),94.3% (inactive),4% (inactive),-17.8% (inactive),13.3% (inactive),6.45% (inactive),98.5% (inactive),-0.17 (inactive),6% (inactive),-5.97% (inactive)
CC(C)CC(NC(=O)c1cccc(Cl)c1)C(=O)O (stereo not given),94.6% (inactive),102% (inactive),94.8% (inactive),129% (inactive),101% (inactive),60.5,207% (inactive),-7.25% (inactive),113% (inactive),0% (inactive),-14.8% (inactive),14.1% (inactive),1.45% (inactive),98% (inactive),-0.13 (inactive),2% (inactive),-5.6% (inactive)
CCN(CCCc1ccccc1)CCCc1ccccc1,100% (inactive),103% (inactive),102% (inactive),106% (inactive),118% (inactive),63.1,202% (inactive),27.8% (inactive),118% (inactive),0% (inactive),-9.83% (inactive),34.3% (inactive),-9.09% (inactive),103% (inactive),0.04 (inactive),3% (inactive),-9.91% (inactive)
CC(C)CCC1(CCNC(C)c2cccs2)CCOC(C)(C)C1 (stereo not given),102% (inactive),108% (inactive),97.8% (inactive),93.3% (inactive),101% (inactive),58.8,1220% (inactive),-6.68% (inactive),96.5% (inactive),0% (inactive),8.29% (inactive),1.09% (inactive),-1.06% (inactive),98.5% (inactive),-0.17 (inactive),2% (inactive),1.22% (inactive)
COc1cc(NC(=S)NC(=O)c2cccs2)ccc1NC(=O)C(C)C,99.7% (inactive),108% (inactive),90.1% (inactive),124% (inactive),101% (inactive),66.4,265% (inactive),-14.1% (inactive),113% (inactive),3% (inactive),-2.44% (inactive),-6.94% (inactive),1.32% (inactive),96.8% (inactive),0.05 (inactive),9% (inactive),-28% (inactive)
CCOc1ccc(C(=O)C(C)=O)c(OCC)c1,101% (inactive),99.7% (inactive),104% (inactive),100% (inactive),105% (inactive),64.3,211% (inactive),-1.09% (inactive),105% (inactive),2% (inactive),-2.34% (inactive),-2.17% (inactive),1.92% (inactive),97% (inactive),-0.02 (inactive),19% (inactive),-13.3% (inactive)
COc1ccc2c(c1)c(=O)oc1cc3occ(C(C)(C)C)c3cc12,103% (inactive),105% (inactive),103% (inactive),109% (inactive),108% (inactive),60,138% (inactive),9.95% (inactive),92.5% (inactive),0% (inactive),-15.7% (inactive),42.4% (inactive),29.4% (active),93.8% (inactive),0.21 (inactive),0% (inactive),-14.8% (inactive)
COc1ccc(OC(C)C(=O)Nc2ccccc2F)cc1 (stereo not given),102% (inactive),99.7% (inactive),102% (inactive),108% (inactive),99.3% (inactive),58.4,151% (inactive),25.7% (inactive),90.6% (inactive),0% (inactive),6.77% (inactive),-5.67% (inactive),0.03% (inactive),104% (inactive),-0.15 (inactive),8% (inactive),-6.03% (inactive)
O=c1c2ccccc2nc2n1CCCN2,103% (inactive),97.4% (inactive),111% (inactive),98.2% (inactive),103% (inactive),50.4,72.9% (active),-7.25% (inactive),102% (inactive),-1% (inactive),-10.8% (inactive),-9.42% (inactive),-1.39% (inactive),102% (inactive),-0.1 (inactive),2% (inactive),-16.8% (inactive)
COc1ccccc1C(CCN(Cc1ccccc1)C(C)=O)c1ccco1 (stereo not given),91.5% (inactive),130% (inactive),103% (inactive),78.7% (inactive),88% (inactive),56.4,145% (inactive),8.4% (inactive),122% (inactive),6% (inactive),-11.5% (inactive),2.58% (inactive),0.45% (inactive),102% (inactive),0.12 (inactive),15% (inactive),1.64% (inactive)
